Source: publication PMC11062922 (Nature Chemical Biology, 2023)

tested on: ACAD8; set-up: species or system human, MV4-11 + K-562 + COLO205 + SK-N-BE2 + OVCAR-8; conditions: read-out: apparent Kd; compound concentrations:100 nM and 1000 nM (sheet 'Samples'); n = 1

In order of rising potency estimated from few doses:
1. Fc1ccc(-c2ncn(C3CCNCC3)c2-c2ccnc(Oc3ccc4c(c3)OCO4)n2)cc1 [SB-250715]  1.57 µM
2. COc1ccc(COc2ccc(Cc3cnc(N)nc3N)cc2OC)cc1 [GW632580X]  1.64 µM
3. Nc1c(C(=O)c2ccccc2)cnn1-c1ccc(F)cc1 [RO1151246-000]  1.76 µM
4. NC(=O)c1cccnc1COc1cc(-c2ccc(N3CCOCC3)nc2)cc2ncccc12 [BI01125081]  1.93 µM
5. Cc1ccc(-n2nc(C(C)(C)C)cc2NC(=O)Nc2ccc(OCCN3CCOCC3)cc2)cc1 [BIRB0876BS]  2.1 µM
6. CCS(=O)(=O)c1ccc(OC)c(Nc2ncc(-c3cccc(F)c3)o2)c1 [GW621970X_KCGS]  2.33 µM

tested on: ACOX1; set-up: species or system human, MV4-11 + K-562 + COLO205 + SK-N-BE2 + OVCAR-8; conditions: read-out: apparent Kd; compound concentrations:100 nM and 1000 nM (sheet 'Samples'); n = 1

In order of rising potency estimated from few doses:
1. Cl.Oc1ccc2ncnc(Nc3ccc(OCc4ccccc4)cc3)c2c1 [GI262866A]  0.83 µM
2. COc1ccc(C2=C(Nc3cccc(O)c3)C(=O)NC2=O)cc1 [SB-390766]  0.861 µM
3. COc1cc(F)c(F)c(F)c1C(=O)c1cnc(NC2CCN(S(C)(=O)=O)CC2)nc1N [RO4600703-000]  1.01 µM
4. COc1ccc(C2=NC(c3ccc(Cl)cc3F)C(C(=O)Nc3ccc4[nH]ncc4c3)=C(C)N2)cn1.O=C(O)C(F)(F)F (centres unmarked) [GSK534913A]  1.05 µM
5. COc1cc2ncn(-c3cc(OCc4sccc4Cl)c(C(N)=O)s3)c2cc1OC [GSK448459A]  1.27 µM
6. CCCCCNC(=O)[C@@H]1CCCN2C(=O)CC[C@H](NC(=O)[C@H](Cc3ccc(OP(=O)(O)O)cc3)NC(C)=O)C(=O)N12 [RO0324694-000]  1.64 µM
7. COc1ccccc1C(=O)c1cnc(NC2CCN(S(C)(=O)=O)CC2)nc1N [RO4514610-000]  2.19 µM
8. NC(=O)c1sc(-n2cnc3ccc(C(F)(F)F)cc32)cc1OCc1ccccc1Br [GW853606X]  2.2 µM

tested on: CDK16; set-up: species or system human, MV4-11 + K-562 + COLO205 + SK-N-BE2 + OVCAR-8; conditions: read-out: apparent Kd; compound concentrations:100 nM and 1000 nM (sheet 'Samples'); n = 1

In order of falling potency estimated from few doses:
1. Fc1ccc(-c2ncn(C3CCNCC3)c2-c2ccnc(Oc3ccc4c(c3)OCO4)n2)cc1 [SB-250715]  2.36 µM
2. COc1ccccc1C(=O)c1cnc(NC2CCN(S(C)(=O)=O)CC2)nc1N [RO4514610-000]  0.721 µM
3. COc1cc(F)c(F)c(F)c1C(=O)c1cnc(NC2CCN(S(C)(=O)=O)CC2)nc1N [RO4600703-000]  0.051 µM

tested on: MAP2K2; set-up: species or system human, MV4-11 + K-562 + COLO205 + SK-N-BE2 + OVCAR-8; conditions: read-out: apparent Kd; compound concentrations:100 nM and 1000 nM (sheet 'Samples'); n = 1

In order of falling potency estimated from few doses:
1. COc1ccc(COc2ccc(Cc3cnc(N)nc3N)cc2OC)cc1 [GW632580X]  1.63 µM
2. Fc1ccc(-c2ncn(C3CCNCC3)c2-c2ccnc(Oc3ccc4c(c3)OCO4)n2)cc1 [SB-250715]  1.56 µM
3. Nc1c(C(=O)c2ccccc2)cnn1-c1ccc(F)cc1 [RO1151246-000]  1.54 µM

tested on: PDXK; set-up: species or system human, MV4-11 + K-562 + COLO205 + SK-N-BE2 + OVCAR-8; conditions: read-out: apparent Kd; compound concentrations:100 nM and 1000 nM (sheet 'Samples'); n = 1

In order of rising potency estimated from few doses:
1. COc1cc(F)c(F)c(F)c1C(=O)c1cnc(NC2CCN(S(C)(=O)=O)CC2)nc1N [RO4600703-000]  0.501 µM
2. Cl.Oc1ccc2ncnc(Nc3ccc(OCc4ccccc4)cc3)c2c1 [GI262866A]  0.506 µM
3. NC(=O)c1cccnc1COc1cc(-c2ccc(N3CCOCC3)nc2)cc2ncccc12 [BI01125081]  1.68 µM

tested on: SLK; set-up: species or system human, MV4-11 + K-562 + COLO205 + SK-N-BE2 + OVCAR-8; conditions: read-out: apparent Kd; compound concentrations:100 nM and 1000 nM (sheet 'Samples'); n = 1

In order of rising potency estimated from few doses:
1. COc1cc2ncn(-c3cc(OCc4sccc4Cl)c(C(N)=O)s3)c2cc1OC [GSK448459A]  0.434 µM
2. COc1cc(F)c(F)c(F)c1C(=O)c1cnc(NC2CCN(S(C)(=O)=O)CC2)nc1N [RO4600703-000]  0.471 µM
3. COc1cc2ncn(-c3cc(O[C@H](C)c4ccccc4Cl)c(C(N)=O)s3)c2cc1OC [GSK237701A]  0.782 µM

tested on: STK16; set-up: species or system human, MV4-11 + K-562 + COLO205 + SK-N-BE2 + OVCAR-8; conditions: read-out: apparent Kd; compound concentrations:100 nM and 1000 nM (sheet 'Samples'); n = 1

In order of rising potency estimated from few doses:
1. Cl.Oc1ccc2ncnc(Nc3ccc(OCc4ccccc4)cc3)c2c1 [GI262866A]  1.16 µM
2. NC(=O)c1cccnc1COc1cc(-c2ccc(N3CCOCC3)nc2)cc2ncccc12 [BI01125081]  1.24 µM
3. COc1ccc(C2=C(Nc3cccc(O)c3)C(=O)NC2=O)cc1 [SB-390766]  1.59 µM
